Measured values: PubChem BioAssay AID1619 (SRMLSC, 2009)
Among all 220,000 compounds or so, about 830 (0.38%) were called active.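 Rule for the calls: active = compound inhibiting the enzyme by more than half at any dose during confirmatory dose-response retesting; inconclusive = strong single-dose inhibitors picked by rank but not retested; inactive = the rest.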 These entries were drawn from the full list. Results with a measured potency or affinity are listed apart.

molecular target: Leucine aminopeptidase (Plasmodium falciparum (isolate 3D7)) (UniProt Q8IL11); assay: P. falciparum M17LAP inhibitors, primary screen, biochemical, fluorogenic H-Leu-NHMec substrate, 1536-well (AID 1619); details: recombinant M17LAP, H-Leu-NHMec fluorogenic kinetic assay; at 30 µM; stronger effect = higher value;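 note: plate controls were full reaction with DMSO carrier for no effect and no enzyme background for full effect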
Sequence (Q8IL11 whole entry, looked up): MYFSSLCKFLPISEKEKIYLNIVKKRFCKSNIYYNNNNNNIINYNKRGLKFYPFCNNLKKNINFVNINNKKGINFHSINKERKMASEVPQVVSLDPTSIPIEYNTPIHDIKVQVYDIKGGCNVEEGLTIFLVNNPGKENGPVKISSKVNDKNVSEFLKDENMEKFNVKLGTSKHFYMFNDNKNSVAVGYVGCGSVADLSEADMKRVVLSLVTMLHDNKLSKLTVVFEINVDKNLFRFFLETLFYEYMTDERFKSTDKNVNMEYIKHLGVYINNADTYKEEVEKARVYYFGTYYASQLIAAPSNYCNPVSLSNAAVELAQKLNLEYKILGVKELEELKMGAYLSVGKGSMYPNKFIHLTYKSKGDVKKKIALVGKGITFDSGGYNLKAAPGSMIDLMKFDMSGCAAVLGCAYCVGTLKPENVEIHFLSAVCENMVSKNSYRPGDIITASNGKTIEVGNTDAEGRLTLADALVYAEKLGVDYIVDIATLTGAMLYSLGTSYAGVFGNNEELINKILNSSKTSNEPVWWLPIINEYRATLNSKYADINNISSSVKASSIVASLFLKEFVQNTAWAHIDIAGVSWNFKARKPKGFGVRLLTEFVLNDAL

Row | SMILES | inhibition
1 | Cc1ccccc1S(=O)(=O)Nc1nc2ccccc2nc1N1CCOCC1 | 16.6% (inactive)
2 | CC1=C(C(N)=O)C(c2ccccc2)n2nc(-c3cccs3)nc2N1 (centres undefined) | -4.69% (inactive)
3 | Cc1cc(NC(=O)CSc2nnc(CNc3cccc(C(F)(F)F)c3)n2Cc2ccco2)no1 | 7.47% (inactive)
4 | O=C(CSc1nnc(CNc2cccc(C(F)(F)F)c2)n1Cc1ccco1)NCc1ccco1 | 7.9% (inactive)
5 | COc1ccc(NC(=O)CN(c2ccccc2)S(=O)(=O)N(C)C)cc1Cl | -2.44% (inactive)
6 | COc1ccccc1-c1nnc(SCC(=O)N2CCOCC2)o1 | -5.18% (inactive)
7 | Cc1ccc(S(=O)(=O)NC(=O)c2cc(C)n(-c3ccccc3)c2C)cc1 | 24.3% (inactive)
8 | Cc1ccc(S(=O)(=O)NC(=O)c2cc(C)n(-c3ccc(N(C)C)cc3)c2C)cc1 | 30.1% (inactive)
9 | CCOC(=O)c1c(NC(=O)/C=C/C(=O)O)sc(C)c1-c1ccc(F)cc1 | 9.12% (inactive)
10 | CCOC(=O)c1c(-c2cccc3ccccc23)csc1NC(=O)C1C2CCC(O2)C1C(=O)O (centres undefined) | 26.3% (inactive)
11 | CCCOC(=O)c1c(-c2ccc(C)cc2C)csc1NC(=O)C1C2CCC(O2)C1C(=O)O (centres undefined) | 44.7% (inactive)
12 | CCOC(=O)c1cc(NC(=O)C2C3CCC(O3)C2C(=O)O)cc(C(=O)OCC)c1 (centres undefined) | -8.46% (inactive)
13 | O=C(O)C1C2CCC(O2)C1C(=O)Nc1ccc(F)cc1 (centres undefined) | -6.52% (inactive)
14 | COC(=O)c1c(-c2ccc(C(C)(C)C)cc2)csc1NC(=O)C1C2CCC(O2)C1C(=O)O (centres undefined) | 35.5% (inactive)
15 | CC(/C=N/NC(=O)c1ccccn1)=C\c1ccco1 | 9.53% (inactive)
16 | Cc1ccc([N+](=O)[O-])cc1-c1ccc(/C=N\n2nnnc2N)o1 | 14.9% (inactive)
17 | CSc1ccc(Cl)c(C(=O)OCC(=O)N(C)CCC#N)c1 | 1.64% (inactive)
18 | Cc1ccc(C)c(N(C(=O)Cn2nnc3ccccc32)C(C(=O)NCc2ccco2)c2ccncc2)c1 (centres undefined) | -0.41% (inactive)
19 | O=C1CCC(=O)N1CN(C(=O)c1ccco1)c1ccccc1 | -2.98% (inactive)
20 | O=C(Cc1ccccc1)NN1C(=O)c2ccccc2C1=O | 23.7% (inactive)
21 | Cc1ccc(SCC(=O)NN2C(=O)c3ccccc3C2=O)cc1 | 2.07% (inactive)
22 | CCOc1cc(OCC)cc(C(=O)NC(=S)Nc2cccc(C(F)(F)F)c2)c1 | 3% (inactive)
23 | COC(=O)c1[nH]c(C)c(/C(O)=C2\C(=O)C(=O)N(CCN3CCOCC3)C2c2ccc(C)o2)c1C (centres undefined) | 3.85% (inactive)
24 | COc1ccc(/C=C/C2=NN(C)C(=O)CC2)cc1 | 48.2% (inactive)
